Experimental findings from PubChem BioAssay (NCI) are described below.

“And” between values parts separate entries of the source, which are not always exact repeats. Equal values may be shown once. This is part of a sample that, as a whole, favours compounds with a hit. Of some 83,000 tested, about 20% had one in any assay.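 Treatment: one concentration, 48 hours, 96-well format. Scoring: percent growth, with anything below 10 considered active.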 The source made the active and inactive calls.

What all share (assay): NCI-60 one-dose screen, 48 h (100 = growth as untreated, 0 = no growth, -100 = all killed)
Holding throughout (details): 10 µM unless noted

Experiment [1] deals with NCI-H23 lung.
Experiment [2] concerns NCI-H226 lung.
Experiment [3] has as its system NCI-H322M lung.
The test system of experiment [4] is HOP-62 NSCLC.
For experiment [5], the system named is NCI-H460 lung.
Experiment [6] relates to HOP-92 NSCLC.
Experiment [7] has as its system NCI-H522 lung.
The subject of experiment [8] is A549/ATCC NSCLC.
Experiment [9] deals with 786-0 renal.
Experiment [10] has as its system COLO 205 colon.
The subject of experiment [11] is DU-145 prostate.
The test system of experiment [12] is K-562 leukemia.
For experiment [13], the system named is MALME-3M melanoma.
For experiment [14], the system named is MDA-MB-231 breast.
Experiment [15] concerns RXF 393 renal.
Experiment [16] relates to SF-268 CNS.
For experiment [17], the system named is SF-295 CNS.
The test system of experiment [18] is SF-539 CNS.
The test system of experiment [19] is UACC-257 melanoma.
Experiment [20] concerns M14 melanoma.

On to `C=C[C@]1(C)C=C2CC[C@@H]3C(C)(C)C(=O)CC[C@@]3(C)[C@@H]2CC1`, for which the growth in experiment [1] was 104% (inactive); in experiment [2], 126% (inactive); in [3], 77% (inactive); in [4], 105% (inactive); in experiment [5], 109% (inactive); in experiment [6], 97.7% (inactive). The growth in [7] is 94.6% (inactive); in experiment [8], 101% (inactive); in [9], 98.6% (inactive); in experiment [10] it was 116% (inactive); in [11], 108% (inactive); in [12] it was 95.3% (inactive). Moreover, the growth is 1.04% (active) in [13]; 111% (inactive) in experiment [14]; 127% (inactive) in [15]; 97.6% (inactive) in [16]; 101% (inactive) in experiment [17]; 103% (inactive) in [18]. The growth in experiment [19] was 106% (inactive); in experiment [20], 103% (inactive).

On to `CCOC(=O)C(=Cc1ccc(C#N)cc1)C(=O)OCC`, for which the growth in [1] is 55.5% (inactive); in experiment [2], -36.3% (active); in [3], 73.2% (inactive); in [4], 104% (inactive); in experiment [5], 81.6% (inactive); in experiment [6], 58.3% (inactive). Further, the growth in [7] is -24.6% (active); in experiment [8], 53.2% (inactive); in [9] it was 0.647% (active); in [10], 4.69% (active); in experiment [11], 43.8% (inactive); in experiment [12], 3.59% (active). Besides, the growth is -10.9% (active) in experiment [13]; 16.3% (inactive) in experiment [14]; -62.5% (active) in [15]; 28.1% (inactive) in [16]; 95.3% (inactive) in experiment [17]; -49.9% (active) in [18]. Besides, the growth in [19] was 14.6% (inactive); in experiment [20] it was 27% (inactive).

`Nc1nc(Nc2cccnc2)sc1C(=O)c1ccccc1F`: the growth in [1] was 37.9% (inactive); in experiment [2], 24.4% (inactive); in [3], 54.7% (inactive); in experiment [4], 21.2% (inactive); in [5] it was 21.7% (inactive); in [6], 51.8% (inactive). For the same compound, the growth in experiment [7] was 71.4% (inactive); in experiment [8] it was 27% (inactive); in [9], 18.2% (inactive); in experiment [10], 20.5% (inactive); in experiment [11], 17.8% (inactive); in experiment [12] it was 66.5% (inactive). Moreover, the growth in experiment [13] was 157% (inactive); in [14], 83.1% (inactive); in [15], -42% (active); in [16], 20.8% (inactive); in experiment [17], 34.9% (inactive); in [18] it was -3.32% (active). For the same compound, the growth in experiment [19] is 72.9% (inactive); in [20] it was 59.2% (inactive).

Consider `CN1CCN(CCCN2c3ccccc3Sc3ccc(Cl)cc32)CC1`, for which the growth was 82.3% (inactive) and 86.4% (inactive) in experiment [1]; 95.7% (inactive) and 95.1% (inactive) in experiment [2]; 93.1% (inactive) in [3]; 90.4% (inactive) in experiment [4]; 93.4% (inactive) and 96.9% (inactive) in experiment [5]; 48.1% (inactive) and 29.4% (inactive) in experiment [6]. Moreover, the growth in experiment [7] is 81.5% (inactive) and 92.9% (inactive); in [8], 73.9% (inactive) and 80.4% (inactive); in experiment [9], 62.8% (inactive) and 72% (inactive); in experiment [10], 26.8% (inactive); in [11], 91% (inactive) and 104% (inactive); in experiment [12], 42.3% (inactive) and 39.7% (inactive). The growth in [13] was 91.6% (inactive); in experiment [14], 70.7% (inactive) and 55.1% (inactive); in [15], 47% (inactive) and 63% (inactive); in experiment [16], 82.3% (inactive) and 88.2% (inactive); in experiment [17], 85.7% (inactive) and 82.5% (inactive); in experiment [18], 85.1% (inactive). Also, the growth is -34.7% (active) and 53.2% (inactive) in experiment [19]; -53.2% (active) and 63.3% (inactive) in [20].

Consider `Cc1ccc(C(=O)Nc2nc3c(s2)CN(Cc2ccccc2)CC3)cn1`, for which the growth is 80.5% (inactive) in [1]; 88.8% (inactive) in experiment [2]; 92.9% (inactive) in experiment [3]; 88.5% (inactive) in experiment [4]; 101% (inactive) in experiment [5]; 97.5% (inactive) in experiment [6]. Moreover, the growth in experiment [7] was 65.9% (inactive); in experiment [8], 75.4% (inactive); in experiment [9] it was 85.1% (inactive); in experiment [10], 87.4% (inactive); in experiment [11], 98% (inactive); in experiment [12], 36.8% (inactive). Also, the growth in [13] was 87.1% (inactive); in experiment [14] it was 100% (inactive); in [15], 102% (inactive); in experiment [16] it was 91% (inactive); in experiment [17], 89.6% (inactive); in experiment [18], 103% (inactive). The growth in experiment [19] was 92.9% (inactive); in [20], 79.9% (inactive).

As to `C/C=C(\C)C(=O)N[C@H]1CC[C@]2(C)C3CC[C@@]4(C)C(CC[C@@H]4C(C)N(C)C)C3CCC2[C@H]1OC(C)=O` (stereo not given in full), the growth in [1] is -8.02% (active); in experiment [2], -2.69% (active); in [3] it was -48.5% (active); in experiment [4] it was -60% (active); in [5] it was -86.4% (active); in [6], -49.4% (active). The growth in [7] was 6.83% (active); in experiment [8], -17.8% (active); in experiment [9] it was -88.8% (active); in experiment [10], -90.7% (active); in experiment [11], 4.99% (active); in [12], 18% (inactive). For the same compound, the growth was -68.6% (active) in [13]; -32.3% (active) in experiment [14]; -61.5% (active) in experiment [15]; -84.6% (active) in [16]; -66.9% (active) in experiment [17]; -95.7% (active) in experiment [18]. The growth in [19] was -51.3% (active); in experiment [20], -64.1% (active).
